The structures appear in SMILES notation. Activity calls are given as the source filed them. Calls come from the whole dose curve; as a rule, active = well fitted curve in the direction sought with a large enough effect; inactive = no such curve, though single readings can be large or run the other way.

The assay in a line: qHTS for small molecule inhibitors of Yes1 kinase: Counter Assay (AID 686950).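 Note: no kinase present so only ADP-Glo detection of a fixed ADP amount is tested; luminescence from ADP-Glo reporting ADP in a fixed ATP and ADP mixture.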 The settings on record: series mostly up to 76.9 µM. In outline:
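Enzyme-free detection counter-screen: compounds preincubated 20 min in buffer, then 0.08 mM ATP plus 0.02 mM ADP added for 60 min at room temperature; ADP-Glo luminescence. Buffer 50 mM Tris pH 7.5, 10 mM MgCl2, 150 mM NaCl; normalized to ATP+ADP and ATP-only controls.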
For `C[C@@H]1C[C@H]2[C@@H]3CCC4=CC(=O)C=C[C@]4(C)C3(F)[C@@H](O)C[C@]2(C)[C@@]1(O)C(=O)CO` (stereo partly specified), the result was inactive.

As to `O=C(OCC#CCSc1nnc(-c2ccc3ccccc3c2)o1)c1cc2ccccc2s1`, the compound was classed as inactive.

`CC1(C)Cc2c(-c3ccccc3)c(-c3ccc(Cl)cc3)c(CC(=O)O)n2C1`: the compound was called inactive.

As to `NC(=O)c1ccc(I)c([N+](=O)[O-])c1`, the outcome was inactive.

Take `OC[C@H](Cc1ccccc1)Nc1nc(Oc2ccc3c(c2)CCC3)nc2c1ncn2Cc1ccc(-c2ccccc2)cc1`: the call was inactive.

In the case of `CC1(C)SCCN(S(=O)(=O)c2ccc(OCC#CCO)cc2)[C@@H]1C(=O)NO`, the outcome was inactive.

On to `OCCC#Cc1nc(-c2ccc(F)cc2)c(-c2ccncc2)n1CCCc1ccccc1`, for which the compound was called inactive.

In the case of `COc1cc2c(cc1OC)CN(CCc1ccc(NC(=O)c3cccc4c(=O)c5cccc(OC)c5[nH]c34)cc1)CC2`, the outcome was inactive.

As for `O=C(O)[C@@H](c1ccc(OCc2ccc3ccccc3n2)cc1)C1CCCC1`, the result was inactive.

Turning to `CS(=O)(=O)Oc1ccc2c(NC(N)=O)c(C(=O)c3ccc(Cl)cc3Cl)oc2c1`, the compound was called inactive.

In the case of `COCC(=O)NCC=Cc1ccc2ncnc(Nc3ccc(Oc4ccc(C)nc4)c(C)c3)c2c1`, the outcome was inactive.

In the case of `O=C(c1cc(Cc2n[nH]c(=O)c3ccccc23)ccc1F)N1CCN(C(=O)C2CC2)CC1`, the compound was called inactive.

For `CNCc1ccc(-c2[nH]c3cc(F)cc4c3c2CCNC4=O)cc1`, the outcome was inactive.

Consider `S=C(NCc1ccc2c(c1)OCO2)N1CCN(c2ncnc3c2oc2ccccc23)CC1`, for which the outcome was inactive.

In the case of `COc1ccc(C2=N[C@H](c3ccc(Cl)cc3)[C@H](c3ccc(Cl)cc3)N2C(=O)N2CCNC(=O)C2)c(OC(C)C)c1`, the compound was classed as inactive.

Regarding `COc1cc(Oc2ccnc3cc(OC)c(OC)cc23)ccc1NC(=O)NC(C)c1nccs1` (stereo unspecified), the compound was classed as inactive.

As to `CCN(CC)CCCC(C)Nc1nc(C)cc(Nc2ccc3nc(C)cc(N)c3c2)n1` (stereo unspecified), the call was inactive.

On to `COc1ccc(-c2oc3cc(OC)ccc3c2C(=O)c2ccc(C#N)cc2)cc1`, for which the compound was called inactive.

In the case of `CCC(C)n1ncn(-c2ccc(N3CCN(c4ccc(OC[C@H]5CO[C@](Cn6cncn6)(c6ccc(Cl)cc6Cl)O5)cc4)CC3)cc2)c1=O` (stereo partly specified), the compound was called inactive.

For the compound `CNC(=O)c1ccc(C)c(-n2c(C)cc(OCc3ccc(F)cc3F)c(Br)c2=O)c1`, the result was inactive.

Take `Cc1cc2c(F)c(Oc3ncnn4cc(OC[C@@H](C)O)c(C)c34)ccc2[nH]1`: the compound was called inactive.

`COc1cc(Nc2ncc3c(n2)-c2ccc(Cl)cc2C(c2c(F)cccc2OC)=NC3)ccc1C(=O)O`: the call was inactive.

`Cn1cc(-c2ccc3nnc(C(F)(F)c4ccc5ncccc5c4)n3n2)cn1`: the call was inactive.

Consider `Cc1cnc(Nc2ccc(OCCN3CCCC3)cc2)nc1Nc1cccc(S(=O)(=O)NC(C)(C)C)c1`, for which the compound was classed as inactive.

For the compound `COc1ccccc1[C@H](c1cccc2ccccc12)[C@@](C)(C#N)C(=O)N1CCC(c2cccc(C(F)(F)F)c2)CC1`, the compound was classed as inactive.

`C#Cc1cccc(Nc2ncnc3cc(OCCOC)c(OCCOC)cc23)c1`: the call was inactive.

Turning to `COc1ccccc1-c1cccc(-c2c(O)c3cc(C#N)c(Cl)cc3[nH]c2=O)c1`, the compound was called inactive.

In the case of `CNC(=O)c1ccc(N2C(=S)N(c3ccc(C#N)c(C(F)(F)F)c3)C(=O)C2(C)C)cc1F`, the outcome was inactive.

Regarding `CCC(=O)N[C@H]1CC[C@H](C(=O)N(C)c2ccc(-c3nc4ccccc4o3)cc2)C1`, the compound was called inactive.

As for `CS(=O)(=O)c1ccc(C(=O)Nc2ccc(Cl)c(-c3ccccn3)c2)c(Cl)c1`, the outcome was inactive.

For `O=c1ncn2nc(Sc3ccc(F)cc3F)ccc2c1-c1c(Cl)cccc1Cl`, the call was inactive.

Consider `CC(C)(N)C(=O)N[C@H](COCc1ccccc1)C(=O)N1CCC2(CC1)CN(S(C)(=O)=O)c1ccccc12`, for which the call was inactive.

Regarding `CN(C)c1ccc(C2Nc3ccc4ccccc4c3C3=C2C(=O)CC(C)(C)C3)cc1Br` (stereo unspecified), the outcome was inactive.

Regarding `CCOC(=O)N[C@@H]1CC[C@@H]2[C@@H](C1)C[C@H]1C(=O)O[C@H](C)[C@H]1[C@@H]2C=Cc1ccc(-c2cccc(F)c2)cn1`, the compound was classed as inactive.

On to `CCc1ccc(CCOc2ccc(CC3SC(=O)NC3=O)cc2)nc1` (stereo unspecified), for which the compound was classed as inactive.

On to `c1ccc(-c2nn3c(c2-c2ccnc4cc(OCCN5CCOCC5)ccc24)CCC3)nc1`, for which the compound was classed as inactive.

The values above are taken from PubChem BioAssay (NCATS).
